The full ranking holds about 33,000 sequences; the median of “E-score (-0.5 to 0.5)” is about -0.012, and the highest 2% start at about 0.29. The entries come from a sample that favours the highest values as a whole.

This assay concerns the target T1, Ybr033w (UniProt P38073).
T1 sequence: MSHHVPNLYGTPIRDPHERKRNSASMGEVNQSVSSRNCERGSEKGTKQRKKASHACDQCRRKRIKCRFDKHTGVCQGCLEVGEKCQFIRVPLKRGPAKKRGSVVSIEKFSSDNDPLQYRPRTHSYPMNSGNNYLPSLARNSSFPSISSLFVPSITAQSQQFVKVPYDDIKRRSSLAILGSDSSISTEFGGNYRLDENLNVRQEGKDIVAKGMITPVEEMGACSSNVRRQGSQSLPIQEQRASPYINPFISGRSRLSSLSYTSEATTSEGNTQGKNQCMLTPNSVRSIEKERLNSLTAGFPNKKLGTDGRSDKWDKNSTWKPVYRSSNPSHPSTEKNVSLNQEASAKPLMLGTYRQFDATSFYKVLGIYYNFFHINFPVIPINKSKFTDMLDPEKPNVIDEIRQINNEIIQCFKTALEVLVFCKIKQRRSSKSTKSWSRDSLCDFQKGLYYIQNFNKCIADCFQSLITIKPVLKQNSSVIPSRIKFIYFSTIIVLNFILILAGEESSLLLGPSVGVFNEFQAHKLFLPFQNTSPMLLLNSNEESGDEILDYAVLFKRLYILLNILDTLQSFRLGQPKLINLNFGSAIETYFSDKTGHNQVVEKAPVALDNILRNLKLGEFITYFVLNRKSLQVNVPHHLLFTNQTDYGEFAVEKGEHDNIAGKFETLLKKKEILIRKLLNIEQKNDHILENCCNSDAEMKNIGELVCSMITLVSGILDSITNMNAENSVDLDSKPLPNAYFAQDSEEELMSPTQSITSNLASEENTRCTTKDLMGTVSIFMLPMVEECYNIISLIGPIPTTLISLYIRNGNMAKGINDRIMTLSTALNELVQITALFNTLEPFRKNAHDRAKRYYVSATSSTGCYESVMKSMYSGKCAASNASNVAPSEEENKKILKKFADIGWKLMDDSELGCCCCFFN
As to the kind of experiment: PBM E-score (8-mer binding enrichment) (E-score (-0.5 to 0.5)); higher = stronger / more preferred TF binding. The settings on record: protein concentration: 200 nM; construct: GST-full length. A digest of the protocol: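 Detection of bound protein used fluorescent anti-GST, with scans normalised by masliner. The proteins were GST-tagged yeast transcription factors applied at about 100-200 nM to universal all-10-mer Agilent arrays made double-stranded by primer extension. Each ungapped eight-base word, pooled with its reverse complement, was scored with an E-score from the Universal PBM Analysis Suite.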
CGTGGGCC: the “PBM E-score” value is -0.155. In the case of AAAAGTAT, the “PBM E-score” value was determined as 0.13. AATTGTCC: the “PBM E-score” value was 0.163. Regarding ATAATTCG, the “PBM E-score” value amounted to 0.294. Next, AGTTGTTG: 0.123. For TATATACA, the “PBM E-score” value was 0.24.

As for GAAACTTC, the “PBM E-score” value turned out to be 0.112. Take AGATTAAG: the “PBM E-score” value was 0.214. Consider ATTTCTTC, for which the “PBM E-score” value came out at 0.313.

As to ATCTACTG, the “PBM E-score” value is 0.143.

As for CTATGCGA, the “PBM E-score” value amounted to -0.0724. Regarding GAATTCAA, the “PBM E-score” value is 0.177. For CCTGAGAC the value was -0.235; for AGCAGTGG, 0.0536. Regarding CTTCAGAA, the “PBM E-score” value turned out to be -0.028. Turning to AGAATTAC, the “PBM E-score” value was 0.181.

Take CAGGCAAC: the “PBM E-score” value was -0.0967. Turning to GCTGCCCA, the “PBM E-score” value amounted to -0.153. For the sequence AATAGTAT, the “PBM E-score” value was 0.293.

As for ATTCAGAC, the “PBM E-score” value came out at 0.0909. Next, AGAAAATA: 0.314; AGGTGCAG: -0.186; CTAAATTA: 0.173. On to CTAATTAC, for which the “PBM E-score” value came to 0.131.

Consider AAATTACT, for which the “PBM E-score” value amounted to 0.333. As for GGTTCTAC, the “PBM E-score” value is -0.0153. Turning to GAGAAAAA, the “PBM E-score” value amounted to 0.155. Consider CTCCAGTA, for which the “PBM E-score” value amounted to 0.109. With CACTTATA, the “PBM E-score” value is 0.176. Take GAAATAAC: the “PBM E-score” value came to 0.159.

Consider CTAATCTC, for which the “PBM E-score” value is -0.0112. Next, GTTCATTA: 0.221; ATATGCAT: 0.02.

Turning to AGAATAAA, the “PBM E-score” value came out at 0.312. For the sequence GAAGATGC, the “PBM E-score” value turned out to be -0.106. Next, TAAACTTA: 0.166.

As for CGTCCTCC, the “PBM E-score” value was -0.314. Consider CATTTCCG, for which the “PBM E-score” value is 0.12. AAATAGTG: the “PBM E-score” value is 0.292. Consider GAAATATC, for which the “PBM E-score” value stood at 0.231. For TATTAACA the value was 0.291; for ATCCATGC, 0.0934; for AGGGATAT, 0.0785. As for ACAGAGTC, the “PBM E-score” value came to -0.176. Turning to CAGTGCCG, the “PBM E-score” value was found to be -0.105. Take AAATAAAA: the “PBM E-score” value was 0.233. Take CGCTTATC: the “PBM E-score” value came out at -0.00322. For CGGGATTA the value was 0.312. For AGTTGCTC, the “PBM E-score” value is -0.15. As to TTCCGGAA, the “PBM E-score” value turned out to be 0.316. For ATCTAGAC, the “PBM E-score” value is 0.107.

Consider CCGGGTGC, for which the “PBM E-score” value amounted to -0.181. In the case of TCCCCTCA, the “PBM E-score” value is -0.098.

Consider CAGATATA, for which the “PBM E-score” value is 0.175.

Regarding AATAGGAT, the “PBM E-score” value is 0.295. Next, ATACAAGC: 0.209; AAAGTTAG: 0.297; CAACCGAC: 0.107. With CTTTGTGC, the “PBM E-score” value was -0.00737. Regarding TGGAACAA, the “PBM E-score” value stood at 0.434.

For the sequence CCTTGAAA, the “PBM E-score” value worked out at 0.0714. For AATTATTC the value was 0.423. In the case of ATATATCA, the “PBM E-score” value was 0.0628. For the sequence AGTATTGC, the “PBM E-score” value is 0.169. Take GATACCCA: the “PBM E-score” value was 0.0285. Next, ACAGTCGC: -0.136. On to AATGCATT, for which the “PBM E-score” value was 0.31. GGATTAAA: the “PBM E-score” value stood at 0.341.

Consider AACCCAGT, for which the “PBM E-score” value was -0.102.

With CACTTGCA, the “PBM E-score” value is -0.0412. CATAATAA: the “PBM E-score” value was determined as 0.131. For the sequence CTGTTGTC, the “PBM E-score” value came out at -0.0159. Take TATCACAA: the “PBM E-score” value worked out at 0.18. Take CATTTCGG: the “PBM E-score” value came out at -0.0324. Next, ACATGTTA: 0.289. For the sequence GATCGACC, the “PBM E-score” value worked out at 0.0146. For ATTCACAG, the “PBM E-score” value was 0.0908. In the case of CCGGATAC, the “PBM E-score” value was -0.0612.

As to ACCGGTCA, the “PBM E-score” value was -0.2.

Turning to CCACGAGG, the “PBM E-score” value worked out at -0.0481.

Regarding ATATATAA, the “PBM E-score” value was 0.332. In the case of AACGGCTC, the “PBM E-score” value came to -0.0166.

On to GAGCTGTA, for which the “PBM E-score” value is -0.11. TGAGCCCA: the “PBM E-score” value came out at -0.0977.

Regarding AAAAAAGT, the “PBM E-score” value was determined as 0.353. For GGGAATAC the value was -0.0369; for AGCTTATG, 0.0568.

(Values after the supplement of paper PMC3334620.)
